Data from ChEMBL document CHEMBL4513216, “Probing the Open Global Health Chemical Diversity Library for Multistage-Active Starting Points for Next-Generation Antimalarials” (ACS Infect Dis, 2020).
In all, about 68,000 compounds went through this assay and about 2,700 (4%) showed an effect of 50% or more. The full list was thinned out, with strong results kept by preference.

system: Plasmodium berghei; assay: Screen against P. berghei liver stage (PbLuc), transformed with Luciferase, at 2uM; type: functional, HepG2; details: tested at 2 uM

| Compound | INHIBITION [%] |
| --- | --- |
| CC(=O)N[C@H]1CCO[C@@H](c2cccc(NC(=O)c3ccc(=O)[nH]n3)c2)C1 | -3.15 |
| Cc1ccn2ncc(C(=O)N3CCCC(c4noc(C)n4)C3)c2n1 (stereo not given) | 50.52 |
| CC(C)c1nc(CCn2cncn2)n(-c2ccc3c(c2)OCCO3)n1 | -39.01 |
| CC(=O)N1CCCC(c2cnc(-c3c(C)nn(C)c3C)cn2)C1 (stereo not given) | 20.08 |
| Cc1cc(C)n(CC2CN(CC(=O)NCc3ccccn3)CCO2)n1 (stereo not given) | -12.05 |
| Cc1nc(CN2CCCC(NCc3ccsc3)C2)no1 (stereo not given) | 20.28 |
| CNc1cc(C)nc(NC2CCCN(C3Cc4ccccc4C3)C2)n1 (stereo not given) | 8.26 |
| Cc1nn(C)c(Oc2ccc(Cl)cc2)c1CN1CCC(CN)C1 (stereo not given) | 64.9 |
| CCCc1nc(C)cc(N2Cc3cnn(CCO)c3C2)n1 | -18.52 |
| Cc1ccsc1-c1nccn1CCS(C)(=O)=O | 38.1 |
| CNc1cc2c(nn1)CCN(C(=O)c1ccc3c(c1)OCO3)C2 | 50.18 |
| CN(c1ccc(CNC(=O)c2c[nH]c(=O)c(Cl)c2)cc1)C1CCCCC1 | -20.64 |
| CNC(=O)c1cccnc1NCc1ccc(Cn2ccnc2)cc1 | 71.57 |
| c1cnn(CC2CN(Cc3ccc(-n4ccnc4)cc3)CCO2)c1 (stereo not given) | 53.03 |
| CS(=O)(=O)Cc1nc(CN2CCCc3sccc3C2)cs1 | 38.67 |
| N#CCc1cccc(C(=O)N2CCN(CC(O)c3ccccc3)CC2)c1 (stereo not given) | 29.42 |
| O=C([C@H]1CCCO1)N1CCc2ncnc(NC3CC3)c2CC1 | -15.36 |
| CNC(=O)c1cccc(CCNc2ncc(Br)cn2)c1 | 12.41 |
| CC(C)CNC(=O)C1=NOC2(CCN(Cc3ccc(C(C)C)cc3)C2)C1 (stereo not given) | 32.09 |
| O=C(NCc1ccc(Cl)s1)NCc1nnc2n1CCCCC2 | 15.28 |
| c1ccc(COC[C@]23COC[C@H]2CN(c2ncccn2)C3)nc1 | -19.09 |
| CC(C)CCc1nc(CN2CCOC(Cn3cncn3)C2)cs1 (stereo not given) | 7.13 |
| CC(C)(C)c1nc(CN2CCCC(Cn3cncn3)C2)cs1 (stereo not given) | 80.49 |
| CC(c1nc(C(C)(C)C)no1)S(=O)(=O)CC(=O)N1CCCC1 (stereo not given) | -3.22 |
| CCC1(C(=O)O)CCCN(C(=O)c2ccc(O)c(Cl)c2)C1 (stereo not given) | -2.86 |

| Compound | INHIBITION [%] |
| --- | --- |
| Cn1nnc2cc(C(=O)NS(=O)(=O)c3ccc(F)cc3)ccc21 | 28.72 |
| CC(C(=O)N1CCc2sccc2C1)N1CCC(S(N)(=O)=O)CC1 (stereo not given) | 44.37 |
| CCOc1ncccc1NC(=O)NC1CCN(S(C)(=O)=O)CC1 | -68.26 |
| Cc1c(C(=O)N2CCC2(C)C)nnn1-c1cccc2cccnc12 | 9.78 |
| CC(C)CC(CCO)CNC(=O)N1CC(C)(C)C1(C)C (stereo not given) | -6.69 |
| CCc1[nH]ncc1C(=O)N1CCCC(n2cccn2)C1 (stereo not given) | 2.7 |
| O=C(NCc1cc[nH]n1)N1CCN(c2ccccc2Cl)CC1 | -56.99 |
| CCN(Cc1ccco1)C(=O)Nc1cc(C(F)(F)F)c[nH]c1=O | 28.65 |
| COCCOc1cccc(CNCc2ccc(-n3cncn3)nc2)c1 | 5.47 |
| CCn1ncc2c1CCCC2NCc1ccc(OC)c(F)c1 (stereo not given) | 57.81 |
| Cc1nc2n(n1)CC(NCC(=O)Nc1cc(C)on1)CC2 (stereo not given) | -2.87 |
| Cc1cc(NC(=O)c2ccc(F)cc2Cl)n(C)n1 | 56.53 |
| Cc1cccc(NC(=O)c2ccc(-n3cncn3)nn2)n1 | 55.73 |
| CC(=O)N1C[C@H]2CCCN(Cc3ccc(C)o3)[C@H]2C1 | -41.73 |
| CC1(C)CC1(C(=O)N1CC(c2cccnc2)C1)c1ccc(F)cc1 (stereo not given) | 41.05 |
| O=C(c1ccco1)N1CCCC2(CCN(c3nncs3)C2)C1 (stereo not given) | -56.25 |
| Fc1ccc(N2CCCN(c3ccc(Cn4ccnc4)cn3)CC2)cc1 | 54.49 |
| COC(=O)c1cccc(C(=O)N(C)Cc2ccsc2)c1 | -21.49 |
| Cn1cc(CC(=O)N2CCCC(n3cncn3)C2)cn1 (stereo not given) | 38.76 |
| Cn1cccc1C(=O)NC[C@H]1C[C@@H]2CN(C(=O)c3ccco3)C[C@@H]2O1 | 6.8 |
| COc1ccc2c(OCC(=O)NCC(F)(F)F)ccnc2c1 | -26.08 |
| CC(C(=O)NCc1ccnc(OC2CCCC2)c1)n1cncn1 (stereo not given) | -5.34 |
| Cc1cc(NC(=O)NC2CCCc3c2cnn3CCO)n(C)n1 (stereo not given) | 32.55 |
| Cc1nc2c(c(NC3CC3)n1)CCN(C(=O)C1(C#N)CC1)CC2 | -5.44 |
| CCN(CC)S(=O)(=O)N1CCCC(c2ncc3c(n2)CCN(C)C3)C1 (stereo not given) | 3.38 |

| Compound | INHIBITION [%] |
| --- | --- |
| CSc1ccc(CN2C[C@@H]3CC[C@@](O)(c4ccc(C)cn4)[C@@H]3C2)cc1 | 61.3 |
| CCOCCC1(CNC(=O)c2ccc(C)nc2)CCCC1 | -9.5 |
| O=C(c1ccc[nH]1)N1CCCC2(CCN(c3ccsc3)C2=O)C1 (stereo not given) | 26.92 |
| Cc1cc(N2CCOC(C)(C(=O)N(C)C)C2)ncn1 (stereo not given) | 58.29 |
| Fc1cccc2[nH]c(CN3CCc4cncnc4C3)nc12 | 7.24 |
| COCCN1C(=O)[C@@H]2CC[C@H]1CN(c1ncccn1)C2 | 57.34 |
| Cc1ccc2[nH]c(=O)cc(C(=O)N[C@@H]3C[C@@H](CO)N(C)C3)c2c1 | 10.75 |
| O=C(c1nc(=O)[nH][nH]1)N1CCCCCC1 | 33.9 |
| CC(c1ccc(S(N)(=O)=O)cc1)N(C)C(=O)c1ccccc1I (stereo not given) | -28.49 |
| CCOCCN1CCN(c2ccc(C#N)cn2)CC1 | 13.14 |
| CC(C)C1CN(C(=O)Nc2cnn(CC(F)F)c2)CCO1 (stereo not given) | -5.66 |
| Cc1ccccc1-n1cnc(Cl)c1CO | -40.04 |
| CCCn1nc(C)c(CNC(=O)C2COc3c(cccc3OC)C2)c1C (stereo not given) | 18.57 |
| CC(NC(=O)NCCCNS(C)(=O)=O)c1ccncc1 (stereo not given) | 9.9 |
| COc1cc(C)nc(N2CCN(C(=O)COCC3CC3)CC2)n1 | 4.19 |
| CCS(=O)(=O)CCCN1CCSCC1c1ccc(Cl)cc1 (stereo not given) | 52.98 |
| O=C(NCCn1ccnc1)N1CCN(Cc2cccs2)CC1 | -68.26 |
| Cc1ccc(CN2CC[C@H](c3nc4cccc(C(N)=O)c4[nH]3)C2)cc1 | 23.26 |
| CCn1cnnc1C1CCN(C(=O)c2c(C)oc(C)c2C)CC1 | -11.32 |
| NC(=O)C1CN(C(=O)C2(c3ccc(F)cc3F)CCCC2)CCO1 (stereo not given) | 56.49 |
| Cc1ccc(C(CNCc2ccncc2)N2CCOCC2)s1 (stereo not given) | -27.89 |
| CC(C)CN1CCN(C(=O)c2[nH]nnc2Nc2ccccc2F)CC1 | -19.92 |
| O=C(NCCCc1ccc(F)cc1)c1ccc(N2CCOCC2)cc1 | -26.8 |
| O=C(C1CCC2(CCN(c3nncs3)CC2)C1)N1CCCC1 (stereo not given) | 58.08 |
| CCc1noc(C(C)N2CCN(C)CC2)n1 (stereo not given) | 9.83 |

| Compound | INHIBITION [%] |
| --- | --- |
| O=C(c1ccc(F)cc1Cl)N1CCC(Nc2cccnn2)CC1 | 8.37 |
| O=C1NCCN(Cc2cccnc2)C1CC(=O)N1CCc2n[nH]cc2C1 (stereo not given) | -3.25 |
| Cc1ccc(NC(=O)CNC(C)CN2CCCCC2)c(F)c1 (stereo not given) | 64.35 |
| COc1cc(C(=O)N(Cc2cnn(C)c2)C(C)C)ccc1OC(C)C | -31.57 |
| Cc1cccc(C(=O)NC2CCN(c3cnn(C)c3)C2=O)c1C (stereo not given) | 13.53 |
| CC(C)c1cnc(CN2C(=O)CC3(CCSC3)C2=O)o1 (stereo not given) | -21.1 |
| c1cc(CN2C[C@@H]3OCCN(CCN4CCCC4)[C@@H]3C2)co1 | 2.87 |
| CN(C)C1COC2(CCN(S(=O)(=O)c3ccc(F)cc3)CC2)C1 (stereo not given) | 42.4 |
| c1ncc(-c2ccc(C3CNCCO3)nc2)cn1 (stereo not given) | 27.3 |
| CC(C)n1cnc2c(N3CCCC3)nc(C3CCNCC3)cc21 | 14.39 |
| CCCN(CCc1ccccn1)C(=O)CCc1cnn(C)c1 | -46.85 |
| CCOCCN1CCc2cncnc2C1 | 31.51 |
| O=C(CCc1ccc(Cl)s1)NCc1nnc2n1CCCCC2 | 58.05 |
| Cc1cc(NC(=O)NCC(O)c2ccc(F)cc2)n(C)n1 (stereo not given) | 50.75 |
| CS(=O)(=O)c1ccc(C(=O)NCCNc2ncccn2)cc1 | 35.65 |
| Cc1ccc(O)c(CNCC2CCCN2c2cccnn2)n1 (stereo not given) | 24.88 |
| CCN(Cc1nccn1C)C(=O)c1ccc(NCc2ccccc2)nc1 | 8.89 |
| CC(=O)c1cc(CC(=O)N2CCN(CCOc3ccccc3)CC2)cs1 | -18.33 |
| CCOC(=O)[C@]12CCCN(Cc3cccs3)C[C@H]1CN(C(C)=O)C2 | -12.74 |
| Cc1cnc(C2(C)CCN(Cc3cscn3)CC2)s1 | 50.32 |
| Cc1cc(C(=O)N2CCC(c3nccn3Cc3ccncc3)CC2)no1 | 17.75 |
| COCCN1CCN(Cc2cccc(C(=O)N(C)C)c2)CC1 | 21.83 |
| O=C(c1cocn1)N1CCC2(CC1)CC(OCC1CC1)CO2 (stereo not given) | 1.33 |
| CC(C)NC(=O)[C@@]12CCO[C@@H]1CCN(Cc1ccco1)C2 | 16.63 |
| CC(=O)c1cccc(OCCCC(=O)N(C)Cc2cnc(C)s2)c1 | -37.03 |
